Molecules are shown by their SMILES. About 4,900 (5%) of roughly 98,000 compounds were called active. What follows is part of a selection rich in actives, with near analogues and random picks from the rest. Unmarked numbers belong to inactive results. Cut-off read from the data, not from the text of the source: active = inhibition above about 30%; inactive = the rest.

This assay in a line: yeast control strain growth suppression – counter-screen for post-Golgi transport modulator project, primary screen (AID 738). The following applies: efflux-deficient yeast background strain, growth absorbance A615, 16 h; at 10 µM; active compounds read high.
For orientation: inhibition means the change of the read-out against control, counted positive when it falls. For the compound `COc1cc(/C=N/NC(=O)Nc2ccccc2)ccc1OCCOc1ccccc1C`, the inhibition was -1.48%.

With `Cc1cc(C)c2c(-n3cccc3)c(C(=O)NNS(=O)(=O)c3ccc(F)cc3)sc2n1`, the inhibition was 4.13%. `CCOC(=O)Nc1ccc(NC(=O)OCC)cc1`: the inhibition was 3.65%. For `Cc1[nH]n(-c2cccc(Cl)c2)c(=O)c1/C=N/n1c(C)nc2ccccc2c1=O` the value was 9.33%. The figure for `COC(=O)c1c(NC(=O)c2cccs2)sc2c1CCCC2` is 10.9%; for `Cc1[nH]c2ccccc2c1C(=O)COC(=O)C(C)C` it is 2.83%; for `CN1CCN(S(=O)(=O)c2ccc(N3CCN(S(=O)(=O)c4cccs4)CC3)nc2)CC1` it is 4.14%.

With `COCc1cc(C)nc2sc(C(=O)NC3CCCCC3)c(N)c12`, the inhibition was 8.15%. Consider `Nc1c(-c2ccc(F)cc2)cnc2ncnn12`, for which the inhibition was 1.38%.

As to `COc1ccc2[nH]c3ccc(OC)cc3c2c1`, the inhibition is 8.06%. In the case of `C=CCn1c(Oc2ccc(C(=O)OC)cc2)nc2c1c(=O)n(C)c(=O)n2C`, the inhibition is 11.7%.

With `Cc1ccc2c(c1)c1ncnc(N3CCc4ccccc4C3)c1n2C`, the inhibition is 30% (active). For `Clc1ccc(-n2nnnc2CN2CCCCC2)cc1Cl` the value was -0.16%; for `CC(=O)Oc1ccc2c(C)c(CC(C)O)c(=O)oc2c1` (stereo not given), 9.1%; for `CCCOc1ccc2c3c(c(=O)oc2c1OCCC)CCC3`, 36.1% (active). On to `COc1cccc(NC(=O)C2c3cc(OC)c(OC)cc3C(=O)N(C)C2c2cccnc2)c1` (stereo not given), for which the inhibition was -0.14%.

For `CCCCOc1ccc(C(C)(O)CCN2CCOCC2)cc1` (stereo not given), the inhibition was 12.6%. Take `Cc1cccc(NC(=S)N2CCC(c3nc4ccccc4s3)CC2)c1`: the inhibition was 10.4%. Turning to `COc1cnc(SCc2ccc(Cl)c(Cl)c2)nc1Cl`, the inhibition is 16.9%. For `Cc1cc(C)c2cc(CN(Cc3nnnn3Cc3ccc(F)cc3)C3CCCC3)c(=O)[nH]c2c1` the value was 41.1% (active); for `CCOC(=O)C1CN(S(=O)(=O)c2ccc(F)cc2)C1`, -2.08%; for `CCOC(=O)C1(S(=O)(=O)c2ccccc2)CCN(Cc2ccccc2)CC1`, 4.95%. The figure for `CN=C1S/C(=C\c2ccc(Sc3ccc(Cl)cc3)o2)C(=O)N1C` is -6.09%; for `Cc1occc1C(=O)NNC(=S)NCC(C)C` it is 3.2%; for `CN(C)/C=C/C(=O)c1ccccc1F` it is 36.4% (active). The figure for `O=C(CSc1nnc(-c2cccs2)n1-c1ccccc1)NCc1ccco1` is 6.51%. With `COC(=O)c1c(CCl)noc1C(=O)NC(C)C`, the inhibition was -6.4%. Turning to `O=C(CCn1c(=O)[nH]c2ccccc2c1=O)NCCCN1CCN(c2cccc(Cl)c2)CC1`, the inhibition is 1.72%.

Regarding `Cc1c(-c2ccccc2)nc(N)c(C#N)c1-c1cccs1`, the inhibition is 15%. On to `CCOC(=O)C1=C(CN2CCc3ccccc32)NC(=O)NC1c1cccc([N+](=O)[O-])c1` (stereo not given), for which the inhibition was 1.33%. As for `Brc1ccc(/C=N/N2CCN(C3c4ccccc4-c4ccccc43)CC2)s1`, the inhibition is -3.33%. The figure for `COC(=O)C(NC(=O)c1ccc(OC)cc1)(Nc1ncc(S(=O)(=O)c2ccc([N+](=O)[O-])cc2)s1)C(F)(F)F` (stereo not given) is 6.12%; for `CCn1c(O)c2ccc(C(=O)N=NC(=O)c3cccnc3)cc2c1O` it is 1.24%; for `O=C(NCCc1ccccc1)c1ccc(NC2=NC3CS(=O)(=O)CC3S2)cc1` (stereo not given) it is -1.06%. The figure for `COc1ccc(C(c2nnnn2C2CCCCC2)N2CCN(c3ccccc3F)CC2)cc1` (stereo not given) is 50.5% (active); for `O=C(Nc1cccc2ncccc12)C(Cl)(Cl)Cl` it is 8.77%; for `COc1ccc(-c2nc3ccccc3n2CCC(C)C)cc1OC` it is 44.3% (active).

Turning to `Cc1cccc(OCc2nnc(SCn3nnc4ccccc4c3=O)o2)c1`, the inhibition was 36.4% (active). For `O=C(COc1ccc(Cl)cc1)NCCSc1ccccc1` the value was 25.3%; for `Cc1ccccc1OC(=O)Cn1c(C(F)(F)F)nc2ccccc21`, 12.9%.

On to `O=C(CN1C(=O)NC(Cc2ccccc2)(Cc2ccccc2)C1=O)NCC1CCCCC1`, for which the inhibition is 16.1%. The figure for `O=c1c2ccccc2c(-c2ccc(F)cc2)nn1-c1ccc(C(F)(F)F)cc1` is 23.4%. With `CC1(C)Cc2ccccc2-c2nc(CN3CCOCC3)[nH]c(=O)c21`, the inhibition is 15.4%.

Take `CCC(c1nnnn1C1CCCC1)N(Cc1cccs1)Cc1cc2cccc(C)c2[nH]c1=O` (stereo not given): the inhibition was 38.6% (active). The figure for `CCNCc1cc2cc(C)ccc2[nH]c1=O` is -2.22%. The figure for `Cc1ccc(C2CC2C(=O)NN)cc1` (stereo not given) is -1.07%; for `Cc1c(Br)cc(C(=O)N2CCCCCC2)c(C)c1C` it is 38.8% (active); for `CCn1c(SCC(=O)Nc2nc3ccc(OC)cc3s2)nnc1-c1ccoc1C` it is 19.9%. For `Cc1ccc(C(=O)N2CCN(C(=O)N3CCOCC3)CC2)cc1` the value was -1.43%; for `CCOC(=O)N1CCN(C(=O)C2CCN(c3ncnc4c3sc3cccc(F)c34)CC2)CC1`, 2.07%; for `COc1ccc(NC(=O)/C(Cl)=C(/Cl)S(=O)Cc2ccc(C)cc2)cn1` (stereo not given), 102% (active).

Regarding `Cn1c(CO)cnc1SCc1ccccc1`, the inhibition is 9.24%. The figure for `Clc1ccc(-c2cc(COc3ccccc3)no2)cc1Cl` is 5.93%; for `Cc1ccsc1-c1nc(CSCC(=O)NCCN2CCCC2)c(C)o1` it is 34.5% (active); for `CSCCC(NS(=O)(=O)c1ccc2c(c1)oc(=O)n2C)C(=O)NC1CCCc2ccccc21` (stereo not given) it is -5.76%.

For the compound `N=c1c2c(-c3ccccc3)c(-c3ccccc3)oc2ncn1Cc1ccco1`, the inhibition is 26.2%. On to `O=C(Cn1cnc2ccccc2c1=O)NCC1COc2ccccc2O1` (stereo not given), for which the inhibition was -2.34%. The figure for `CC1CC(C)CN(C/C=C/c2ccccc2[N+](=O)[O-])C1` (stereo not given) is 7.64%; for `Cn1cccc1C(=O)NC(=O)COC(=O)Cc1coc2ccc3ccccc3c12` it is 33% (active); for `Cc1nn(CCOc2ccccc2)c(=O)n1-c1ccccc1F` it is 14%. For `COc1cccc(N2CCN(C(=O)Nc3ccc4c(c3)NC(=O)CO4)CC2)c1` the value was 4.59%. For `CCC(c1nnnn1Cc1ccco1)N(Cc1cc2cc(OC)ccc2[nH]c1=O)C1CCCCC1` (stereo not given) the value was 29.9%; for `CCC(c1nnnn1Cc1ccco1)N(CCc1ccccc1)Cc1cc2cccc(C)c2[nH]c1=O` (stereo not given), 52.5% (active). With `O=C(c1cccs1)N1CCCC(c2nc(-c3ccc(F)cc3)no2)C1` (stereo not given), the inhibition was 43.9% (active).

With `Cc1cccc(N2CCN(C(c3ccccc3)c3nnnn3CC3CCCO3)CC2)c1C` (stereo not given), the inhibition is 44.4% (active).

The record behind these values is PubChem BioAssay AID738 (SRMLSC, 2007).
